{"source": "ChEMBL document CHEMBL2218924", "about": "“A broad activity screen in support of a chemogenomic map for kinase signalling research and drug discovery” (Biochem J, 2013)", "key": {"[1]": {"target": "Tyrosine-protein kinase SYK (Homo sapiens) (UniProt P43405)", "conditions": "at 10 µM"}, "[2]": {"target": "T1, Mitogen-activated protein kinase kinase kinase 7 (Homo sapiens) (UniProt O43318)", "T1 sequence (whole entry)": "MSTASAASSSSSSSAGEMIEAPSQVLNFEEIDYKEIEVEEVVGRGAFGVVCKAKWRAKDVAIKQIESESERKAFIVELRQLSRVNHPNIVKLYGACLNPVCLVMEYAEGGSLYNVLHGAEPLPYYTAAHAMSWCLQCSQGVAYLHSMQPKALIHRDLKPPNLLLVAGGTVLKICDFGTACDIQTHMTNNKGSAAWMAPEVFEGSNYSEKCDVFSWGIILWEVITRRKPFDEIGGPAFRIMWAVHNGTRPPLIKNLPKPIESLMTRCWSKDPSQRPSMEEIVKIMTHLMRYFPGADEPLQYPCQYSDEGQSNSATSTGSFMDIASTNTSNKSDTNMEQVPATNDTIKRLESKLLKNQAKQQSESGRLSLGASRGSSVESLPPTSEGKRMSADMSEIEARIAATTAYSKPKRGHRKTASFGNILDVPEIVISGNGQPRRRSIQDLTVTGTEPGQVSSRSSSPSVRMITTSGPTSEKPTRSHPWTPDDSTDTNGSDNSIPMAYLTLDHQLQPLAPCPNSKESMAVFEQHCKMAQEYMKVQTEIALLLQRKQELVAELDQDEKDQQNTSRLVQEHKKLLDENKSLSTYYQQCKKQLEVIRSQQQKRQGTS", "conditions": "at 1 µM"}, "[3]": {"target": "T2, Serine/threonine-protein kinase TAO1 (Homo sapiens) (UniProt Q7L7X3)", "T2 sequence (whole entry)": "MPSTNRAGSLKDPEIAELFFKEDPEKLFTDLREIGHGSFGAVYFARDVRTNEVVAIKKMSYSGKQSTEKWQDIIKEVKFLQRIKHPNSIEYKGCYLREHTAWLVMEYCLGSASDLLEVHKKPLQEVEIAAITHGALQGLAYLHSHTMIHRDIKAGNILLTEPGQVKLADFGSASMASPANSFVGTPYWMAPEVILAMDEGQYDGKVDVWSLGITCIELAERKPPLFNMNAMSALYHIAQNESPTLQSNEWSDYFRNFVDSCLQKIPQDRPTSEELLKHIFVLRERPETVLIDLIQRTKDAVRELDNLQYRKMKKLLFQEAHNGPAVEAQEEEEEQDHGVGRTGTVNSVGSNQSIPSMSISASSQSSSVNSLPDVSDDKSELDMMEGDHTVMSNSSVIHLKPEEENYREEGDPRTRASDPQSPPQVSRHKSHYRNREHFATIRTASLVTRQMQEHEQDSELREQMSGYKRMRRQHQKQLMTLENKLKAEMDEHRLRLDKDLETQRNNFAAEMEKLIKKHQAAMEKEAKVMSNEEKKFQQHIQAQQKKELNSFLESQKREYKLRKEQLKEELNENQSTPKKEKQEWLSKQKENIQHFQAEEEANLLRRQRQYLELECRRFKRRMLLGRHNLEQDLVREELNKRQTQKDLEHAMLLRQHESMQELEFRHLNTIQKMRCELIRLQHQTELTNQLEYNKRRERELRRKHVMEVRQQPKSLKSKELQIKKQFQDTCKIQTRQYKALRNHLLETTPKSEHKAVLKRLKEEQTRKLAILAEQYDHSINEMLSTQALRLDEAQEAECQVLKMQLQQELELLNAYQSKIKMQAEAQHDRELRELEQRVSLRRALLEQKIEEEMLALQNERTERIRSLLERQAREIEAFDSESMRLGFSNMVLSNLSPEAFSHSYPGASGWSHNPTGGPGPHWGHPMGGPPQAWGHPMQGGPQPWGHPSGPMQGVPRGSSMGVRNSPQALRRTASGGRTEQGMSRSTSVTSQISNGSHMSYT", "conditions": "at 1 µM"}, "[4]": {"target": "T2, Serine/threonine-protein kinase TAO1 (Homo sapiens)", "conditions": "at 10 µM"}, "[5]": {"target": "T3, Serine/threonine-protein kinase TAO2 (Homo sapiens) (UniProt Q9UL54)", "T3 sequence (whole entry)": "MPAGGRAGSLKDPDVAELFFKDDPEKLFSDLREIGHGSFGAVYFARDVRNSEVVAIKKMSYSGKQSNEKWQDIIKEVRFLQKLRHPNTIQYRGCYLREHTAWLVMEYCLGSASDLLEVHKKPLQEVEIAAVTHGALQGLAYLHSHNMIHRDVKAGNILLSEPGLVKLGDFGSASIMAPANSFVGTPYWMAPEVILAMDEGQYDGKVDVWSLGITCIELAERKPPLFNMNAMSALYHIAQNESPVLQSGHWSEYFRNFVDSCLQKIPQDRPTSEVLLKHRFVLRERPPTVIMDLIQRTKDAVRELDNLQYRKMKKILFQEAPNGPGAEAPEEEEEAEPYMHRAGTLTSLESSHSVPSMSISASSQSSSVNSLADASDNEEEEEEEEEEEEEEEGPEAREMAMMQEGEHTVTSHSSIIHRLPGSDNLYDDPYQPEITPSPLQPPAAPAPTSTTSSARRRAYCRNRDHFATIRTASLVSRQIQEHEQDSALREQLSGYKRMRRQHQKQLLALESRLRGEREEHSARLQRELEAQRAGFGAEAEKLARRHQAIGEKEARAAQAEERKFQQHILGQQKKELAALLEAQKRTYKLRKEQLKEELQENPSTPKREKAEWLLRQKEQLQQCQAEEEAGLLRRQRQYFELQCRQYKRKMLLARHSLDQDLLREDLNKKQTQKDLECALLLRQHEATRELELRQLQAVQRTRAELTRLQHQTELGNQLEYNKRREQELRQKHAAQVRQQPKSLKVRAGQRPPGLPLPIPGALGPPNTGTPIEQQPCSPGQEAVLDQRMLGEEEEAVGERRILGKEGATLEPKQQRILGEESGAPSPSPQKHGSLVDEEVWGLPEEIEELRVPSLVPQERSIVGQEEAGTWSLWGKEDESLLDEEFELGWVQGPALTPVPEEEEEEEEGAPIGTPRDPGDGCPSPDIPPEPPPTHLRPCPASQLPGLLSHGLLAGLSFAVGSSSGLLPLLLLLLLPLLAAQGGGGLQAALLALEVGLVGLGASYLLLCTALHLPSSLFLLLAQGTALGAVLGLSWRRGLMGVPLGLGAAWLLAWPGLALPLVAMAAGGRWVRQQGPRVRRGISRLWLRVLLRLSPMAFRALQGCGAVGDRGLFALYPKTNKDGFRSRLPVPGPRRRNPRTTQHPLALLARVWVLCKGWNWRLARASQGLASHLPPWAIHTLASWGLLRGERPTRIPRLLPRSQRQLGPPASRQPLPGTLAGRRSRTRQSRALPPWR", "conditions": "at 1 µM"}, "[6]": {"target": "T3, Serine/threonine-protein kinase TAO2 (Homo sapiens)", "conditions": "at 10 µM"}, "[7]": {"target": "T4, Serine/threonine-protein kinase TAO3 (Homo sapiens) (UniProt Q9H2K8)", "T4 sequence (whole entry)": "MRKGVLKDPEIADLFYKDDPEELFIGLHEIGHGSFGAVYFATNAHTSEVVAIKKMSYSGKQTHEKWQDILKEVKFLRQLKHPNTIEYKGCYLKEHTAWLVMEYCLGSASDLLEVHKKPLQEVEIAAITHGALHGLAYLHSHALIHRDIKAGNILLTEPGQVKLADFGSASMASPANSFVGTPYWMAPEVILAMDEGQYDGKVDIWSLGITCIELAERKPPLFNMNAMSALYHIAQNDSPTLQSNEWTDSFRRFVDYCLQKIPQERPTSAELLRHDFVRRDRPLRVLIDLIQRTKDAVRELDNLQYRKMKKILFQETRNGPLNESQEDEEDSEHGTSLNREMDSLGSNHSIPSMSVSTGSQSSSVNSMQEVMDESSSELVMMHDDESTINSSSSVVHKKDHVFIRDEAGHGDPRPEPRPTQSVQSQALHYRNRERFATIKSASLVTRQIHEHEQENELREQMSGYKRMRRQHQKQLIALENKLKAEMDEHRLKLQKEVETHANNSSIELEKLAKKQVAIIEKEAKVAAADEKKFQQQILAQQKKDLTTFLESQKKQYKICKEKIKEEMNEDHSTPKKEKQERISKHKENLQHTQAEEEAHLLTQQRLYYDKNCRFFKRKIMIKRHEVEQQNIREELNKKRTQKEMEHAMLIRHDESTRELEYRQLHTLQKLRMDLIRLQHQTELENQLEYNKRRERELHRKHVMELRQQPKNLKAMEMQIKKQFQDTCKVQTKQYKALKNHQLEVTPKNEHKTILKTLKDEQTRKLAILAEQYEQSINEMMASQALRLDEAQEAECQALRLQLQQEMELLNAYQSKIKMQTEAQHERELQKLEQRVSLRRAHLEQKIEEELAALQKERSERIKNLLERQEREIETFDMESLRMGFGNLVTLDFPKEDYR", "conditions": "at 1 µM"}, "[8]": {"target": "T4, Serine/threonine-protein kinase TAO3 (Homo sapiens)", "conditions": "at 10 µM"}, "[9]": {"target": "T5, Serine/threonine-protein kinase TBK1 (Homo sapiens) (UniProt Q9UHD2)", "T5 sequence (whole entry)": "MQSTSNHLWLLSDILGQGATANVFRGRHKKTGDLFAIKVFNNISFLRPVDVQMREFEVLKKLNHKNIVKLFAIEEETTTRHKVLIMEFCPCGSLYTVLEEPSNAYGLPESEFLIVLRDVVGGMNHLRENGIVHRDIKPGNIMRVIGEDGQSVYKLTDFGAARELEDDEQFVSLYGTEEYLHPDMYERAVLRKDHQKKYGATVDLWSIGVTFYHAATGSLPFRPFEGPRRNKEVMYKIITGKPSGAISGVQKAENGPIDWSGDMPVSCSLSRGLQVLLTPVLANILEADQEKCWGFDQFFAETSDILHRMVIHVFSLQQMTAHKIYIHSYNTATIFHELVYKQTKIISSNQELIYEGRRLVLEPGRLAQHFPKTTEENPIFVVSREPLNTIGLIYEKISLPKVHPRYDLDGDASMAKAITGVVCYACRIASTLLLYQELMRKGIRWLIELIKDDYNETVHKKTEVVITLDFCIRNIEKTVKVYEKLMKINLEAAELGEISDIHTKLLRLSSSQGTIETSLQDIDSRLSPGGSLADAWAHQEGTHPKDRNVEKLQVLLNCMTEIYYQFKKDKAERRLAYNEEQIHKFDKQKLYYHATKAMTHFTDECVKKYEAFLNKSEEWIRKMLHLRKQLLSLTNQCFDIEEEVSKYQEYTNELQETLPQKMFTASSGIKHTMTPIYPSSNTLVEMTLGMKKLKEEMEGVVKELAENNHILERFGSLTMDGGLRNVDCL", "conditions": "at 1 µM"}}}
{"smiles": "O=C1NC(=O)c2cc(Nc3ccc(F)cc3)c(Nc3ccc(F)cc3)cc21", "values": [{"measurement": "residual activity", "setting": "[1]", "value": 78, "unit": "%"}, {"measurement": "residual activity", "setting": "[2]", "value": 83, "unit": "%"}, {"measurement": "residual activity", "setting": "[3]", "value": 83, "unit": "%"}, {"measurement": "residual activity", "setting": "[4]", "value": 39, "unit": "%"}, {"measurement": "residual activity", "setting": "[5]", "value": 63, "unit": "%"}, {"measurement": "residual activity", "setting": "[6]", "value": 21, "unit": "%"}, {"measurement": "residual activity", "setting": "[7]", "value": 79, "unit": "%"}, {"measurement": "residual activity", "setting": "[8]", "value": 37, "unit": "%"}, {"measurement": "residual activity", "setting": "[9]", "value": 69, "unit": "%"}]}
